Assay outcomes deposited in PubChem by National Center for Advancing Translational Sciences (NCATS).
Hits are enriched below; roughly 3.2% of the tested compounds scored in any of these assays.
RGS12 GoLoco inh – qHTS Assay for Inhibitors of RGS12 GoLoco Motif Activity (Red Fluorophore); Guanine nucleotide-binding protein G(i) subunit alpha-1 (Homo sapiens), P63096; Gai1:RGS12 GoLoco peptide FP, rhodamine, 10 min; Potency, µM (doses to about 61.6 µM), for inactives: at the top dose activity, negative = inhibition, usual class: inhibitors; actives 0.44% (n = 230,000); active means well fitted inhibition curve with a large enough effect, not every such curve was filed as active; inactive means no such curve, though single readings can be large or run the other way; further: nearly all actives have a fitted effect of over 30% in size
Target sequence (P63096 whole entry, looked up): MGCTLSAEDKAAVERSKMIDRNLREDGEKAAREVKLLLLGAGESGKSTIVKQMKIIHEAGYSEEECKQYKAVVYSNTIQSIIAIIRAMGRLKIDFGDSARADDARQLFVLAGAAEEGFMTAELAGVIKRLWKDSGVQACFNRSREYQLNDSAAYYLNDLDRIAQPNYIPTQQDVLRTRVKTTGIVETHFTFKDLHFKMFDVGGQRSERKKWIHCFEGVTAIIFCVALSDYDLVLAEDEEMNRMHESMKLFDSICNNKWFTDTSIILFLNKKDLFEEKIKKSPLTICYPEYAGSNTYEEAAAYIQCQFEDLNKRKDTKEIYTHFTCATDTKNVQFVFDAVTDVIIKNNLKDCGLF
TR SRC2 fluor cs – Total Fluorescence Counterscreen for Inhibitors of the Interaction of Thyroid Hormone Receptor and Steroid Receptor Coregulator 2. AID 1479, 2009. TRb/SRC2 Texas Red total fluorescence interference. actives 0.29% (n = 280,000). Potency, µM (doses to about 106 µM), for inactives: at the highest dose fluorescence change, negative = quenching; active means well fitted curve in either direction with a large enough effect; inconclusive means small, poorly fitted or top-dose-only effect
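Human TRβ ligand-binding domain (0.6 uM) and Texas Red SRC2 peptide (20 nM) in Tris buffer with 1 uM T3 and 5% DMSO were incubated with pinned compound for 5 hr at ambient temperature. Total fluorescence was computed as S + 2P (555/632 nm).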
Tau FP inhib – qHTS for Inhibitors of Tau Fibril Formation, Fluorescence Polarization | Microtubule-associated protein tau (Homo sapiens), P10636 | K18 P301L tau heparin fibrillization, Alexa594 FP, 6 h | Potency, µM (titrated, usually from 57.7 µM), for the others: top-dose activity, negative = inhibition, usual class: inhibitors | actives 0.39% (n = 280,000); further: nearly all actives have a fitted effect of over 55% in size
Target sequence (P10636 561-689 P618L limits assumed): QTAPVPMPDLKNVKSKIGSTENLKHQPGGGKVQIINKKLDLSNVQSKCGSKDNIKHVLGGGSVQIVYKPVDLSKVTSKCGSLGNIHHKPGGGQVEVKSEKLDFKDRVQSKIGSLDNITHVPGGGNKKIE
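Human tau K18 […] P301L fragment, 15 uM unlabeled plus 0.24 uM Alexa 594-labeled tau (final), with compound and 20 uM heparin in 100 mM sodium acetate pH 7; 6 hr at 37 C, then Alexa 594 FP read.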
Tau ThT inhib – qHTS for Inhibitors of Tau Fibril Formation, Thioflavin T Binding; Microtubule-associated protein tau (Homo sapiens), P10636; recombinant tau K18 P301L, heparin-induced fibrillization, ThT fluorescence; AID 1460, 2008; actives 2.1% (n = 270,000); Potency, µM (doses to about 57.4 µM), for the others: top-dose activity, negative = inhibition, usual class: inhibitors; further: nearly all actives have a fitted effect of over 55% in size
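In this qHTS, human K18 P301L tau is incubated with compound and heparin for 6 hr at 37 C, and Thioflavin T fluorescence then reports fibril load.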
TRb-SRC2 inh – qHTS for Inhibitors of the Interaction of Thyroid Hormone Receptor and Steroid Receptor Coregulator 2; Potency, µM (top dose mostly 106 µM), for inactives: at the top dose activity change, negative = inhibition, actives largely listed as inhibitors; actives 0.065% (n = 280,000); AID 1469, 2008; TRbeta-SRC2 peptide binding, fluorescence polarization; receptor liganded with 1 µM T3;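 further: plate controls were bound peptide for no effect and peptide without receptor for full effect; nearly all actives have a fitted effect of over 50% in size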
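A fluorescence polarization screen tested compounds at multiple concentrations against complex formation between 0.6 uM TRb ligand-binding domain and 20 nM Texas Red SRC2 peptide, with 1 uM T3 present; readout after 5 hr.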
Tau fluor counter – Counterscreen qHTS for Inhibitors of Tau Fibril Formation, Fluorescence Polarization; actives 0.93% (n = 280,000); Potency, µM (highest dose often 57.7 µM), for the others: at the highest dose activity change, negative = decrease; tau K18 P301L Alexa594 fluorescence, heparin fibrillization; further: nearly all actives have a fitted effect of over 55% in size
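Human tau K18 P301L (15 uM unlabeled, 0.24 uM Alexa 594-labeled) in 100 mM sodium acetate pH 7 with 20 uM heparin, 6 hr at 37 C. ThT 30 uM added, 1 hr ambient; Alexa 594 FP and total fluorescence read at 555/632 nm.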
Active calls of the source: *; ? = inconclusive; nt = no result given; [ ] = remark or other dose. Unless noted, the call rests on the fitted dose curve; in most records, active means well fitted curve in the direction sought with a large enough effect; inconclusive means small, poorly fitted or top-dose-only effect, or another doubt; inactive means no such curve, though single readings can be large; an effect the other way counts as inactive or inconclusive. Unless noted, on the % scale 0 is the no-effect control and ±100 the full control effect; potency means the concentration at half of the fitted maximal effect.

SMILES	RGS12 GoLoco inh	TR SRC2 fluor cs	Tau FP inhib	Tau ThT inhib	TRb-SRC2 inh	Tau fluor counter
O=C(c1ccc(N2CCCCC2)c([N+](=O)[O-])c1)N1CCN(c2ccccn2)CC1	-2.4%	1.4%	8.2%	?	0.6%	-7.1%
CC1=C(C#N)C(=O)NC(=O)/C1=C\c1ccc(-c2cc(C)c(C)cc2[N+](=O)[O-])o1	-0.1%	-4.1%	?	25.1µM*	1.4%	?
Cc1ccc(-c2cc3ncc(C(=O)c4cc(Cl)c(C)cc4O)cn3n2)cc1	nt	-1.5%	?	-14.0%	-4.0%	-15.3%
Nc1ccc2nc(SCc3ccccc3F)sc2c1	6.7%	-0.8%	?	nt	-3.1%	0.562µM*[quencher]
CCOc1ccc(S(=O)(=O)NCCc2sc3nc(-c4ccc(C)cc4)nn3c2C)cc1	nt	-2.4%	-7.3%	-11.7%	0.4%	-12.6%
NS(=O)(=O)c1ccc(Nc2nc(-c3ccc(O)cc3)cs2)cc1	-6.6%	?	20.3%	12.6µM*	12.3%	?
CC(C)Cc1ccc(S(=O)(=O)NCc2nc3cccnc3n2Cc2ccccc2)cc1	nt	?	9.5%	3.5%	3.3%	2.2%
CCCNC(=O)OC[C@@H]1O[C@H](CCO/N=C\[C@@H](C)[C@H](OCc2ccccc2)C(C)C)C=C[C@@H]1Oc1ccc(OC)cc1	nt	-3.9%[11.2 µM]	1.4%[11.6 µM]	-11.8%[11.5 µM]	-2.6%[11.2 µM]	-9.3%[11.6 µM]
NC(=O)[C@@H]1CCCN1C(=O)C(Cc1cnc[nH]1)NC(=O)C1CCC(=O)N1 (some centres not stated)	nt	0.9%	nt	nt	-6.1%	nt
CCCc1nc2c(=O)n(C)c(=O)nc-2n(C)n1	-3.5%	-4.7%	?	14.1µM*	?	-6.7%
CCCN(CCC)CC(O)Cn1cc(/C=C/C(=O)c2ccc(OCC)cc2)c2ccccc21 (configuration not stated)	nt	-4.2%	-0.2%	8.91µM*	-3.2%	?
C[C@@]1(CO)[C@H](O)CC[C@]2(C)[C@@H]1CC[C@H]1C[C@H]3C[C@]12CC[C@]3(O)COC(=O)CN	2.2%[14.2 µM]	nt	nt	nt	nt	nt
Cc1cc(/C=N\NC(=O)COc2cccc3cccnc23)c(C)n1-c1ccccc1	11.7%	-2.4%	-10.8%	25.1µM*	2.0%	?
Cc1ccc(Cl)cc1NC(=O)c1ccccc1OCC(=O)Nc1ccc(Cl)cc1	8.8%	-1.8%	?	5.5%	-7.7%	-26.6%
Cc1noc(C)c1-c1ccc2ncnc(NCC3CCN(C)CC3)c2c1	nt	0.0%	nt	nt	-7.6%	nt
COc1ccc(NC(=O)N2CCN(c3ccc([N+](=O)[O-])cc3)CC2)cc1	-29.7%	0.1%	5.0%[2.34 µM]	-0.7%	-6.9%	-7.7%
Cc1ccc(/C=N/Nc2nc3ccccc3s2)o1	4.6%	-9.3%	?	?	3.2%	14.1µM*[quencher]
CC(C)C[C@H](NC(=O)c1[nH]cnc1C(=O)Nc1ccccc1)C(=O)OC(C)(C)C	-0.7%	-0.6%	22.4µM*	9.0%	0.8%	?
CC(C)CC(=O)NC(=S)Nc1cccc2nsnc12	16.0%	-0.9%	-3.0%	?	-1.6%	-14.7%
CC1=NNC(=O)/C1=C\c1cn(-c2ccccc2)nc1-c1cccs1	7.9%	-0.4%	8.8%	?	5.6%	-9.9%
CCCCc1c(O)c2ccccc2n(CCCC)c1=O	1.0%	-4.6%	-3.5%	-6.9%	1.9%	-15.2%
O=C(OCCOCCOC(=O)c1ccccc1)c1ccccc1	nt	3.5%[201 µM]	nt	nt	9.8%[201 µM]	nt
C/C(=N\Nc1ccc(S(N)(=O)=O)cc1[N+](=O)[O-])c1ccccc1O	7.0%	-4.5%	1.6%	?	-3.7%	-15.8%
Cc1ccccc1-c1ccnc2c(-c3ccc(F)cc3)c(C)nn12	nt	11.2µM*[quencher]	-4.5%	?	-17.3%	?
Cc1[nH]n(-c2ccccc2)c(=O)c1N=Nc1ccc2c(c1)OCCO2	8.2%	-0.7%	-17.8%	3.55µM*	0.2%	?
SMILES	RGS12 GoLoco inh	TR SRC2 fluor cs	Tau FP inhib	Tau ThT inhib	TRb-SRC2 inh	Tau fluor counter
O=C(CN1C(=O)NC(Cc2c[nH]c3ccccc23)C1=O)Nc1cccc(S(=O)(=O)N2CCCCCC2)c1 (configuration not stated)	6.6%	-1.0%	-10.3%	-3.6%	-2.3%	14.1µM*[quencher]
Cc1cc(C)c2c(=O)n(CC(=O)NCCCN3CCN(c4ccccc4F)CC3)sc2n1	20µM*	-3.5%	?	14.1µM*	-19.9%	-24.4%
O=S(=O)(NCCc1csc2nc(-c3ccccc3)nn12)c1ccc(Oc2ccccc2)cc1	nt	-0.7%	?	5.2%	-0.2%	-15.3%
COc1ccc(N2CSC3=C(C#N)C(c4cc(OC)ccc4OC)CC(=O)N3C2)c(OC)c1 (configuration not stated)	-13.4%	1.4%	28.2µM*	12.6µM*	-4.6%	?
CCOC(=O)C1=C(C)N=c2s/c(=C3/C(=O)Nc4ccccc43)c(=O)n2C1c1ccc(C)cc1 (configuration not stated)	-3.1%	-2.7%	3.0%	-5.6%	8.4%	-3.4%
O=C1CCCC(=O)N1c1ccc(N2CCN(c3ccccc3)CC2)c([N+](=O)[O-])c1	-1.4%	-1.0%	2.7%	?	2.3%	-6.1%
Cc1c(C(=O)NCc2ccc(Cl)cc2)sc2nc3n(c(=O)c12)CCCCC3	nt	?	-7.0%	-14.3%	7.2%	-24.7%
C[C@H](NC(=O)c1[nH]cnc1C(=O)Nc1ccc(Cl)cc1)C(=O)OC(C)(C)C	1.6%	0.6%	25.1µM*	9.9%	-1.6%	?
CC(C)(C=O)C1=CC(=O)c2ccccc2C1=O	-12.9%	?	?	8.91µM*	-9.3%	?
Cc1cccc(-n2[nH]c3c4c(ccc3c2=O)C(=O)c2ccccc2C4=O)c1	-0.4%	-8.4%	10.4%	?	-6.0%	?
O=C(O)CCCCCN1C(=O)/C(=C\c2cn(-c3ccccc3)nc2-c2cccs2)SC1=S	5.0%	-3.6%	8.3%	14.1µM*	1.9%	-16.1%
OC1c2ccccc2N=C2CCCN21 (configuration not stated)	nt	0.8%	nt	nt	-1.9%	nt
COc1ccc(/C=C2\SC(=S)N(CC3CCCO3)C2=O)cc1 (configuration not stated)	59.1%	-3.7%	-10.0%	?	1.7%	-26.7%
